From PubChem BioAssay (NCATS)
Values joined by “and” are separate entries in the source; they are usually repeats but may differ in a detail not shown here. Identical values can stand only once. Results filed as inconclusive are left out. Active and inactive are the calls of the source. Unless noted, calls come from the whole dose curve; as a rule, active = well fitted curve in the direction sought with a large enough effect; inconclusive = small, poorly fitted or top-dose-only effect, or another doubt; inactive = no such curve, though single readings can be large; an effect the other way counts as inactive or inconclusive. Positions of bridges follow the written chain, without caps; N, C: chain ends. Non-standard residues stand in square brackets, D forms with d. Residues, ends and D or L forms follow the SMILES beside them. *: point of attachment. X1 = CCC(C)C(N)C1=NC(C(=O)*)CS1; dOrn = NCCC[C@@H](N)C(=O)O

Legend:
[1] = molecular target: Cellular tumor antigen p53 (Homo sapiens) (UniProt P04637); test: Primary qHTS for small molecule compounds that upregulate eGFP-tagged delta133p53alpha (in N-terminal) cells. (AID 2060322); conditions: NCI-H358 eGFP-delta133p53alpha fluorescence, 24 h; activation: active compounds read high; note: nearly all actives have a fitted effect of over 75% in size; note: potency is the fitted concentration of half-maximal effect;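 for activation: cells pre-induced with doxycycline then dosed without doxycycline; series mostly up to about 56 µM; 0% = DMSO vehicle and 100% = reference activator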
Procedure, shortened: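 NCI-H358 cells pre-induced 24 h with 10 ng/ml doxycycline for eGFP-delta133p53alpha, plated dox-free and exposed 24 h at 37C to titrated compounds. Fixed, Hoechst-stained; gated GFP peak intensity by laser scanning cytometry, normalized to DMSO (0%) and 57.5 uM 5-azacytidine (100%).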

[2] = molecular target: Aldehyde dehydrogenase, mitochondrial (Homo sapiens) (UniProt P05091); test: qHTS for Inhibitors of the Aldehyde Dehydrogenase Family (ALDH2) Confirmatory screens (AID 2061303; active = well fitted inhibition curve with a large enough effect; title and protocol of this record describe different tests; note: nearly all actives have a fitted effect of over 45% in size; note: potency is the fitted concentration of half-maximal effect)
[3] = molecular target: Aldehyde dehydrogenase, mitochondrial (Homo sapiens) (UniProt P05091); test: qHTS for Inhibitors of the Aldehyde Dehydrogenase Family (ALDH2) Primary screen (AID 2061308);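 note: plate controls were vehicle for no effect and reference inhibitor for full effect; nearly all actives have a fitted effect of over 55% in size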
[4] = molecular target: Retinaldehyde dehydrogenase 3 (Homo sapiens) (UniProt P47895); test: qHTS for Inhibitors of the Aldehyde Dehydrogenase Family (ALDH1A3) Confirmatory screens (AID 2061311); note: nearly all actives have a fitted effect of over 60% in size; note: potency is the fitted concentration of half-maximal effect
[5] = qHTS for Inhibitors of the Aldehyde Dehydrogenase Family (ALDH1A2, ALDH1A3, ALDH2, ALDH3A1) (AID 2061307); note: nearly all actives have a fitted effect of over 50% in size; for Potency: test system not described further here; potency is the fitted concentration of half-maximal effect
[6] = molecular target: Retinaldehyde dehydrogenase 3 (Homo sapiens) (UniProt P47895); test: qHTS for Inhibitors of the Aldehyde Dehydrogenase Family (ALDH1A3) Primary screen (AID 2061315); note: potency is the fitted concentration of half-maximal effect
[7] = molecular target: Aldehyde dehydrogenase 1A1 (Homo sapiens) (UniProt P00352); test: qHTS for Inhibitors of the Aldehyde Dehydrogenase Family (ALDH1A1) Confirmatory screens (AID 2061316); note: nearly all actives have a fitted effect of over 65% in size; note: potency is the fitted concentration of half-maximal effect
[8] = molecular target: Retinal dehydrogenase 2 (Homo sapiens) (UniProt O94788); test: qHTS for Inhibitors of the Aldehyde Dehydrogenase Family (ALDH1A2) Confirmation screens (AID 2061314); note: nearly all actives have a fitted effect of over 65% in size; note: potency is the fitted concentration of half-maximal effect
[9] = molecular target: Retinaldehyde dehydrogenase 3 (Homo sapiens) (UniProt P47895); test: qHTS for Inhibitors of the Aldehyde Dehydrogenase Family (ALDH1A3) Validation screen (AID 2061312); note: % is set by controls: 0 for no effect and ±100 for the full control effect; nearly all actives have a fitted effect of over 45% in size
[10] = BET inhibitor-based combinations targeting novel dependencies in MECOM-rearranged (r) AML: SET-2 cell line (AID 2202231); conditions: SET-2 AML cells viability, CellTiter-Glo luminescence, 48 h; viability: active compounds read low, concentration not given here; note: nearly all actives have a fitted effect of over 35% in size; note: potency is the fitted concentration of half-maximal effect;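 for viability: plate controls were DMSO treated cells for no effect and wells without cells for full effect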
Procedure, shortened: (§1)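 Luminescent ATP readout (CellTiter-Glo) after 48 hr drug exposure gives viability. Curves span 11 concentrations and are normalized to DMSO and empty wells. Activity is reported as area under the curve and its Z-transform within each cell line.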

[11] = BET inhibitor-based combinations targeting novel dependencies in MECOM-rearranged (r) AML: OCI-AML3 cell line (AID 2202232); conditions: Potency: OCI-AML3 viability; note: nearly all actives have a fitted effect of over 35% in size; note: potency is the fitted concentration of half-maximal effect
Procedure, shortened: as §1

[12] = BET inhibitor-based combinations targeting novel dependencies in MECOM-rearranged (r) AML: MV-4-11 cell line (AID 2202233); note: nearly all actives have a fitted effect of over 45% in size; note: potency is the fitted concentration of half-maximal effect
Procedure, shortened: (§2)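 Luminescent ATP readout (CellTiter-Glo, 15 min at room temperature) after 48 hr drug exposure gave viability. Dose-response curves, normalized to DMSO and empty-well controls, were summarized as area under the curve and its mean-centred Z-score.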

[13] = BET inhibitor-based combinations targeting novel dependencies in MECOM-rearranged (r) AML: AML-191 cell line (AID 2202236; note: nearly all actives have a fitted effect of over 35% in size; note: potency is the fitted concentration of half-maximal effect)
Procedure, shortened: as §1

[14] = BET inhibitor-based combinations targeting novel dependencies in MECOM-rearranged (r) AML: AML-194 cell line (AID 2202237; note: nearly all actives have a fitted effect of over 40% in size; note: potency is the fitted concentration of half-maximal effect)
Procedure, shortened: as §1

[15] = BET inhibitor-based combinations targeting novel dependencies in MECOM-rearranged (r) AML: UCSD-AML1 cell line (AID 2202235); note: nearly all actives have a fitted effect of over 40% in size; note: potency is the fitted concentration of half-maximal effect
Procedure, shortened: as §2

[16] = BET inhibitor-based combinations targeting novel dependencies in MECOM-rearranged (r) AML: HNT-34 cell line (AID 2202234);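 note: plate controls were vehicle wells for no effect and cell-free wells for full effect; nearly all actives have a fitted effect of over 35% in size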
Procedure, shortened: as §2

Cellular tumor antigen p53 (Homo sapiens), sequence (P04637 whole entry, looked up): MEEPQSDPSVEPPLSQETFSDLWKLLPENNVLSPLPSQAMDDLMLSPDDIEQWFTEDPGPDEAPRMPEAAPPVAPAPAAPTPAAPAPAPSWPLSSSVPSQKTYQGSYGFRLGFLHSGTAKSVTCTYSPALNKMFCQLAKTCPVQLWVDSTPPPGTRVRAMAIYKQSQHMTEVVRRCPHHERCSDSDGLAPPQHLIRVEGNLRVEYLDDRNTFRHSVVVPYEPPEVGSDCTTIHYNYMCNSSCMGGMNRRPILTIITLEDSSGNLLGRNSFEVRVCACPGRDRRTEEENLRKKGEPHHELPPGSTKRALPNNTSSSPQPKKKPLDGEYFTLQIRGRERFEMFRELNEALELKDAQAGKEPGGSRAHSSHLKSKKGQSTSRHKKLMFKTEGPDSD

COC(=O)c1ccc(O[C@@H]2O[C@H](CO)[C@@H](O)[C@H](O)[C@H]2O)c(OC)c1
inactive: activation [1] -13.4% | Potency [2] | Potency [3]
active: Potency [4] 17.5 µM

CC[C@H](CO)Nc1nc(NCc2ccc(-c3ccccn3)cc2)c2ncn(C(C)C)c2n1
active: Potency [1] 0.536 µM
inactive: Potency [2] | Potency [5] | Potency [6] | Potency [7]

C[N+](C)(C)CCOC(=O)CCC(=O)OCC[N+](C)(C)C
inactive: activation [1] -8.47% | Potency [2] | Potency [5] | Potency [4] | Potency [8] | Potency [7]

CC1(C)CCC2(C(=O)OC3OC(CO)C(O)C(O)C3O)CCC3(C)C(=CCC4C5(C)CCC(O)C(C)(C(=O)O)C5CCC43C)C2C1O (configuration not stated)
inactive: activation [1] 3.57% | Potency [2] | Potency [3] | Potency [4] | Potency [8] | Potency [6] | Potency [7]

CCOC(=O)C1=C(N)Oc2ccc(Br)cc2C1C(C#N)C(=O)OCC (configuration not stated)
inactive: Potency [2] | Potency [3] | Potency [9] | Potency [6] | viability [10] 112% | Potency [11] | Potency [12] | Potency [13] | Potency [14]
active: Potency [1] 30.1 µM | Potency [4] 11.3 µM

Nc1ccccc1NC(=O)c1ccc(CNC(=O)OCc2cccnc2)cc1
active: Potency [10] 2.09 µM | Potency [11] 2.35 µM | Potency [12] 1.48 µM | Potency [15] 1.66 µM | Potency [13] 2.63 µM | Potency [14] 4.68 µM
inactive: activation [1] 3.28% | Potency [2] | Potency [3] | Potency [4] | Potency [9] | Potency [8] | Potency [6] | Potency [7]

COC(=O)N1CCN(Cc2cccc(NC(=O)Nc3ccc(C)nc3)c2F)CC1
inactive: activation [1] 4.35% and -6.68% | Potency [2] | Potency [3] | Potency [4] | Potency [9] | Potency [8] | Potency [6] | Potency [7] | viability [10] 104% | Potency [11] | Potency [16] | Potency [13] | Potency [14]

CCC(C)C(N)C1=NC(C(=O)N[C@@H](CC(C)C)C(=O)N[C@H](CCC(=O)O)C(=O)N[C@H](C(=O)N[C@H]2CCCCNC(=O)[C@H](CC(N)=O)NC(=O)[C@@H](CC(=O)O)NC(=O)[C@H](Cc3cnc[nH]3)NC(=O)[C@@H](Cc3ccccc3)NC(=O)[C@H]([C@@H](C)CC)NC(=O)[C@@H](CCCN)NC2=O)[C@@H](C)CC)CS1 (some centres not stated) (X1-L[dE]IK[dOrn]I[dF]H[dD]N; lactam 4-C)
inactive: activation [1] -3.34% and -0.955% | Potency [3] | Potency [4] | Potency [9] | Potency [6] | viability [10] 117% | Potency [11] | Potency [12] | Potency [16] | Potency [15] | Potency [13] | Potency [14]
active: Potency [2] 12.7 µM | Potency [8] 11.3 µM | Potency [7] 4 µM

CN(C)c1ccc2c(c1)OC(N)=C(C#N)C2c1cccc(C(F)(F)F)c1 (configuration not stated)
active: Potency [1] 0.953 µM
inactive: Potency [2] | Potency [5] | Potency [7]

CN(C)C(=O)Nc1cc(-c2ccccc2)ccc1N(C)C
inactive: activation [1] -13.7% | Potency [2] | Potency [5]
active: Potency [6] 28.2 µM

COCCN(C(=O)c1cc(OC)c(OC)c(OC)c1)c1nc(-c2ccccc2)cs1
inactive: activation [1] 19.1% | Potency [2] | Potency [5] | Potency [4] | Potency [8] | Potency [7]

CCCN(CCN1CCN(c2ccccc2OC)CC1)C1CCc2ncsc2C1 (configuration not stated)
inactive: activation [1] -3.57% | Potency [2] | Potency [5] | Potency [4] | Potency [8] | Potency [7]

Cc1csc2c(N[C@@H](C)CN3CCN(S(=O)(=O)c4ccc(Cl)c(Cl)c4)CC3)ncnc12
inactive: activation [1] -2.86% | Potency [6]
active: Potency [2] 12.6 µM | Potency [5] 708 nM and 224 nM | Potency [7] 8.96 µM

CO/N=C(/C(=O)N[C@@H]1C(=O)N2C(C(=O)O)=C(Cn3ccc(=N)n3CCO)CS[C@H]12)c1csc(N)n1
inactive: activation [1] 2.39% | Potency [2] | Potency [5] | Potency [9] | Potency [8] | Potency [6]

CC(=O)Nc1sc2c(c1-c1nc3ccccc3s1)CNC2
inactive: Potency [6]
active: Potency [1] 26.9 µM | Potency [2] 11.3 µM | Potency [5] 7.12 µM | Potency [7] 6.34 µM

O=C(O)c1cn(C2CC2)c2cc(N3C[C@@H]4C[C@H]3CN4)c(F)cc2c1=O
active: Potency [7] 31.8 µM
inactive: activation [1] 11.7% | Potency [2] | Potency [3] | Potency [4] | Potency [8] | Potency [6]

O=C1CC(c2ccc([N+](=O)[O-])cc2)=NN1c1ccccc1
inactive: activation [1] -8.93% | Potency [2] | Potency [5] | Potency [7]
active: Potency [4] 11.3 µM

COc1ccc2c(c1O)OC[C@H]1c3ccc(O)cc3O[C@@H]21
inactive: activation [1] -14.5% | Potency [2] | Potency [3]
active: Potency [4] 22.5 µM
